Results: PubChem BioAssay (NCATS)
Results filed as inconclusive are left out. Calls of active or inactive are those of the source. The call rests on the fitted dose curve; in most records, active means well fitted inhibition curve with a large enough effect; inconclusive means small, poorly fitted or top-dose-only effect; inactive means flat fitted curve, though single readings scatter.

Legend:
Experiment in all cases: qHTS profiling for inhibitors of Plasmodium falciparum proliferation (AID 504749); further: nearly all actives have a fitted effect of over 60% in size
Conditions in all cases: P. falciparum in erythrocytes, SYBR Green DNA, 72 h; series mostly up to 28.7 µM
CP194 = tested on: CP194
In short: (§1)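 Quantitative HTS: compounds pinned into medium, infected erythrocytes added (0.3% parasitemia, 2.5% hematocrit), 72 h culture at 37 C under 5% CO2. Saponin/Triton lysis with SYBR Green I, overnight RT, then fluorescence read.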

CP201 = tested on: CP201
In short: as §1

CP203 = tested on: CP203
In short: as §1

CP211 = tested on: CP211
In short: as §1

CP215 = tested on: CP215
In short: as §1

CP217 = tested on: CP217
In short: as §1

CP237 = tested on: CP237
In short: as §1

CP238 = tested on: CP238
In short: as §1

CP247 = tested on: CP247
In short: as §1

CP250 = tested on: CP250
In short: as §1

CP252 = tested on: CP252
In short: as §1

CP256 = tested on: CP256
In short: as §1

CP260 = tested on: CP260
In short: as §1

CP262 = tested on: CP262
In short: as §1

CP265 = tested on: CP265
In short: as §1

CP266 = tested on: CP266
In short: as §1

CP268 = tested on: CP268
In short: as §1

CP269 = tested on: CP269
In short: as §1

CP286 = tested on: CP286
In short: as §1

CP291 = tested on: CP291
In short: as §1

Measured: Potency

CC/C=C\C/C=C\C/C=C\C/C=C\C/C=C\C/C=C\CCC(=O)O
inactive: CP194 | CP201 | CP203 | CP211 | CP215 | CP217 | CP237 | CP238 | CP247 | CP250 | CP252 | CP256 | CP260 | CP262 | CP265 | CP266 | CP268 | CP269 | CP286 | CP291

Cc1cc(=O)c(C(=O)N[C@@H](C(=O)N[C@@H]2C(=O)N3C(C(=O)O)=C(CSc4nnnn4C)CS[C@H]23)c2ccc(O)cc2)c[nH]1
inactive: CP194 | CP201 | CP203 | CP211 | CP215 | CP217 | CP237 | CP238 | CP247 | CP250 | CP252 | CP256 | CP260 | CP262 | CP265 | CP266 | CP268 | CP269 | CP286 | CP291

CCCCCCCCCC(=O)NO
inactive: CP194 | CP201 | CP203 | CP211 | CP215 | CP217 | CP237 | CP238 | CP247 | CP250 | CP252 | CP256 | CP260 | CP262 | CP265 | CP266 | CP268 | CP269 | CP286 | CP291

O=C(CCCCCCCCCCCCC1CCCC1)Nc1ccc(S(=O)(=O)c2ccc(NC(=O)CCCCCCCCCCCCC3CCCC3)cc2)cc1
inactive: CP194 | CP201 | CP203 | CP211 | CP215 | CP217 | CP237 | CP238 | CP247 | CP250 | CP252 | CP256 | CP260 | CP262 | CP265 | CP266 | CP268 | CP269 | CP286 | CP291

CC(C)(CO)[C@@H](O)C(=O)NCCC(=O)NCCSSCCNC(=O)CCNC(=O)[C@H](O)C(C)(C)CO
inactive: CP194 | CP201 | CP203 | CP211 | CP215 | CP217 | CP237 | CP238 | CP247 | CP250 | CP252 | CP256 | CP260 | CP262 | CP265 | CP266 | CP268 | CP269 | CP286 | CP291

CCN(CC)C(=S)S
inactive: CP194 | CP201 | CP203 | CP211 | CP215 | CP217 | CP237 | CP238 | CP247 | CP250 | CP252 | CP256 | CP260 | CP262 | CP265 | CP266 | CP268 | CP269 | CP286 | CP291

NC(=S)NS(=O)(=O)c1ccc(N)cc1
inactive: CP194 | CP201 | CP203 | CP211 | CP215 | CP217 | CP237 | CP238 | CP247 | CP250 | CP252 | CP256 | CP260 | CP262 | CP265 | CP266 | CP268 | CP269 | CP286 | CP291

CC(=O)Nc1ccc(OC(C)=O)cc1
inactive: CP194 | CP201 | CP203 | CP211 | CP215 | CP217 | CP237 | CP238 | CP247 | CP250 | CP252 | CP256 | CP260 | CP262 | CP265 | CP266 | CP268 | CP269 | CP286 | CP291

O=C(OCc1ccccc1)c1ccc(O)cc1
inactive: CP194 | CP201 | CP203 | CP211 | CP215 | CP217 | CP237 | CP238 | CP247 | CP250 | CP252 | CP256 | CP260 | CP262 | CP265 | CP266 | CP268 | CP269 | CP286 | CP291

O=C(O)[C@H]1CN(C/C=C/P(=O)(O)O)CCN1
inactive: CP194 | CP201 | CP203 | CP211 | CP215 | CP217 | CP237 | CP238 | CP247 | CP250 | CP252 | CP256 | CP260 | CP262 | CP265 | CP266 | CP268 | CP269 | CP286 | CP291

OC[C@H]1O[C@@](CO)(O[C@H]2O[C@H](CO)[C@@H](O)[C@H](O)[C@H]2O)[C@@H](O)[C@@H]1O
inactive: CP194 | CP201 | CP203 | CP211 | CP215 | CP217 | CP237 | CP238 | CP247 | CP250 | CP252 | CP256 | CP260 | CP262 | CP265 | CP266 | CP268 | CP269 | CP286 | CP291

CC(CNC(=O)c1cccnc1)NC(=O)c1cccnc1 (stereo not given)
inactive: CP194 | CP201 | CP203 | CP211 | CP215 | CP217 | CP237 | CP238 | CP247 | CP250 | CP252 | CP256 | CP260 | CP262 | CP265 | CP266 | CP268 | CP269 | CP286 | CP291
